PubChem BioAssay (NCI)
This is part of a sample that, as a whole, favours compounds with a hit. Of some 79,000 tested, about 15% had one in any assay. Values without a mark were called inactive. Cut-off read from the data, not from the text of the source: active = growth inhibition above about 70%; inactive = the rest.

Experiment: NCI Yeast Anticancer Drug Screen. Data for the bub3 strain (AID 167)
Conditions: S. cerevisiae bub3 mutant strain, at 50.0 µM, hits give high values
Method in brief: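 Readout: yeast growth inhibition, expressed relative to vehicle-only wells. The test organism is a mutant strain from a panel with lesions in DNA repair or checkpoint genes.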

| Structure (SMILES) | growth inhibition [%] |
| --- | --- |
| COc1ccc(S(=O)c2coc3ccccc3c2=O)cc1 (stereo not drawn) | 28.1 |
| O=C(O)c1cccc(S(=O)(=O)NCCO)c1 | -36.1 |
| CC1C=CCCC1COC(=O)C(=O)OCC1CC=CCC1C (stereo not drawn) | 31.9 |
| CCCCC(=O)Nc1ccc(Cl)cc1 | -19.9 |
| CC(=O)CC1CCCC1 | 5.3 |
| CCN(c1ccccc1)c1nsc(Cl)n1 | 8.25 |
| c1ccc(CSCCc2ccncc2)cc1 | -3.55 |
| C[n+]1ccsn1 | -19.4 |
| CC(C)CC(C)(CC(C)C)C(=O)O | -1.3 |
| CN(C)c1ccccc1CC(=O)Nc1ccccc1 | 1.9 |
| CC(C)(C)OC(=O)CN1C(=O)CCC1=O | 4.45 |
| CCN(CC)C(=O)C1(C)NS(=O)(=O)c2ccccc2C1=O (stereo not drawn) | -10.8 |
| CC(=O)CC(C)(C)NNC(N)=S | -4.2 |
| C/C=C/C1N(C)CCCN1C | -25.9 |
| COc1ccc(N2C(=O)C3c4[nH]c5ccccc5c4C4CCCCCCC4C3C2=O)cc1 (stereo not drawn) | 11.9 |
| CC(C)C1N=C(N)N=C(N)N1c1ccc(Cl)c(Cl)c1 (stereo not drawn) | 5.25 |
| CC(NC(=O)c1ccc(C(C[N+](=O)[O-])SCCC(=O)O)cc1)C(=O)O (stereo not drawn) | -15.9 |
| Ic1ccccn1 | -8.15 |
| COc1cc2nc(C)oc(=O)c2cc1OC | -12.3 |
| N#CC1(C#N)CC1(C#N)C#N | 12.7 |
| Cc1cc(N=Cc2c(CO)cnc(C)c2O)c(N=Cc2c(CO)cnc(C)c2O)cc1C.[Zn] | -2.1 |
| Cn1nc2c(c1-c1cccnc1)CCCc1ccccc1-2 | 69.3 |
| COC(=O)C(C(=O)C(=O)Nc1ccc([N+](=O)[O-])cc1)c1nc2ccc([N+](=O)[O-])cc2[nH]c1=O (stereo not drawn) | -0.85 |
